According to PMC7862700, “An all-to-all approach to the identification of sequence-specific readers for epigenetic DNA modifications on cytosine”:

Legend:
Assay in all cases: DAPPL (digital affinity profiling via proximity ligation, sequencing); 10 mM Tris-HCl pH 7.5, 50 mM NaCl, 1 mM DTT, 4% glycerol, room temperature, 30 min; GST-TFs on glutathione beads, 16-mer random dsDNA library, 0.1% formaldehyde crosslink after washing; high values mean tight binding
[1] = biological target: T1, FLI1 (Homo sapiens, UniProt Q01543 1-452); conditions: protein: recombinant; tags: N-terminal GST; dsDNA, one strand shown
T1 sequence: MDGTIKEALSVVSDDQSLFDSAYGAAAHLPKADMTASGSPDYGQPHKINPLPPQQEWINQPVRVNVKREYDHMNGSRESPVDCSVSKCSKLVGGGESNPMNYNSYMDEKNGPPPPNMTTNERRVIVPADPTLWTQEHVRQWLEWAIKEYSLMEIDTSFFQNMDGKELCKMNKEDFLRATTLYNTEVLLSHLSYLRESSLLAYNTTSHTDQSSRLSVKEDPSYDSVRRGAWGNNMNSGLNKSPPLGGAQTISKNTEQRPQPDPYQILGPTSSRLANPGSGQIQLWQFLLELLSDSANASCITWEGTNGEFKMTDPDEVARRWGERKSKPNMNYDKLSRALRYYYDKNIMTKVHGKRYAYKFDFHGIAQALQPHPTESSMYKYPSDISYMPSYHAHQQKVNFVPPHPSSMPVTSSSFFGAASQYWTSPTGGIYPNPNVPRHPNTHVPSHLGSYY
Outline: (§1)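 Binding signal is defined as a hexamer's read frequency for one factor over its frequency for the tag-only sample. To obtain reads, GST-fused human transcription factors were expressed in yeast, captured on glutathione beads, barcoded with DNA and pooled with that sample. Pools met 200 nmole of a 16-mer random double-stranded DNA library in Tris/NaCl/DTT/glycerol buffer for 30 min at room temperature before washing, 0.1% formaldehyde crosslinking, proximity ligation (BsaI/T4 ligase, 1 h, 37 °C), PCR and Illumina NextSeq500 sequencing.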

[2] = biological target: T2, ELK1 (Homo sapiens, UniProt P19419 1-428); conditions: protein: recombinant; tags: N-terminal GST; dsDNA, one strand shown
T2 sequence: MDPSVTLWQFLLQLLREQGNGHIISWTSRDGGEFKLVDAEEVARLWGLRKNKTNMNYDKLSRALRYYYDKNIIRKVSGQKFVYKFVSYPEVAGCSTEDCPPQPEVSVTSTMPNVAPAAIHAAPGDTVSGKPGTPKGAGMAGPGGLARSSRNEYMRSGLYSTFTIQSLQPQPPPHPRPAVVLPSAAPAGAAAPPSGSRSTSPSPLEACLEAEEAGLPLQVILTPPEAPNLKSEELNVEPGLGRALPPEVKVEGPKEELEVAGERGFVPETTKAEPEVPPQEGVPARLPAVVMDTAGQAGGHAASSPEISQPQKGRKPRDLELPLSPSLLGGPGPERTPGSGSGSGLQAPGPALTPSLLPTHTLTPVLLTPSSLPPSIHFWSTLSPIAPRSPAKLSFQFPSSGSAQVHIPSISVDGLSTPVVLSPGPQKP
Outline: as §1

[3] = biological target: T3, GABPA (Homo sapiens, UniProt Q06546 1-454); conditions: protein: recombinant; tags: N-terminal GST; dsDNA, one strand shown
T3 sequence: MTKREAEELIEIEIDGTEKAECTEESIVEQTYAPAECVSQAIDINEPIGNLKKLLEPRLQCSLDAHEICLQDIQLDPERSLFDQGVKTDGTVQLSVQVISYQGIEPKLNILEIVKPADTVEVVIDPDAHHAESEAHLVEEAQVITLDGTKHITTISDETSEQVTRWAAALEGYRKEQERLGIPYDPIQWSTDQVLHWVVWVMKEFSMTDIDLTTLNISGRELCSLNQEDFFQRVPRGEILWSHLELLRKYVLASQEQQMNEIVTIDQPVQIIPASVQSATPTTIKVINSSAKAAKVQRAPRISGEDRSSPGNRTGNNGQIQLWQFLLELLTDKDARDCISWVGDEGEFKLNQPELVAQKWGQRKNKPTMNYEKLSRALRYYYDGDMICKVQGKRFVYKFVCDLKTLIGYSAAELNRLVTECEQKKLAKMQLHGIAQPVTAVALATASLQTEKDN
Outline: as §1

[4] = biological target: T4, ERG (Homo sapiens, UniProt P11308 1-479); conditions: protein: recombinant; tags: N-terminal GST; dsDNA, one strand shown
T4 sequence: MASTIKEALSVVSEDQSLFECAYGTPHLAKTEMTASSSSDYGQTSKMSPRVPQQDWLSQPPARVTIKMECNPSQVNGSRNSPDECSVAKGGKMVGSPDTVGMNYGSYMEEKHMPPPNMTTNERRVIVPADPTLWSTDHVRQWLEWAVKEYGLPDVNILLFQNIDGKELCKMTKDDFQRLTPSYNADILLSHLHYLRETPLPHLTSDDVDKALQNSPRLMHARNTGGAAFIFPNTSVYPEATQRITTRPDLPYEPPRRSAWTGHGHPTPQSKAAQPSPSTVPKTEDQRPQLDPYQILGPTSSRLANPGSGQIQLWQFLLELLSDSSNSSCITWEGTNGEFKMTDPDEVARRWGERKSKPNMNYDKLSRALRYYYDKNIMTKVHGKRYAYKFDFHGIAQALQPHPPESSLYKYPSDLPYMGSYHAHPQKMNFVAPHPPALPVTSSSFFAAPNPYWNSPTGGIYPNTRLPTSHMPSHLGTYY
Outline: as §1

[5] = biological target: ELF1 (Homo sapiens, UniProt P32519 1-619); conditions: protein: recombinant; tags: N-terminal GST; dsDNA, one strand shown
Sequence of ELF1 (P32519 whole entry): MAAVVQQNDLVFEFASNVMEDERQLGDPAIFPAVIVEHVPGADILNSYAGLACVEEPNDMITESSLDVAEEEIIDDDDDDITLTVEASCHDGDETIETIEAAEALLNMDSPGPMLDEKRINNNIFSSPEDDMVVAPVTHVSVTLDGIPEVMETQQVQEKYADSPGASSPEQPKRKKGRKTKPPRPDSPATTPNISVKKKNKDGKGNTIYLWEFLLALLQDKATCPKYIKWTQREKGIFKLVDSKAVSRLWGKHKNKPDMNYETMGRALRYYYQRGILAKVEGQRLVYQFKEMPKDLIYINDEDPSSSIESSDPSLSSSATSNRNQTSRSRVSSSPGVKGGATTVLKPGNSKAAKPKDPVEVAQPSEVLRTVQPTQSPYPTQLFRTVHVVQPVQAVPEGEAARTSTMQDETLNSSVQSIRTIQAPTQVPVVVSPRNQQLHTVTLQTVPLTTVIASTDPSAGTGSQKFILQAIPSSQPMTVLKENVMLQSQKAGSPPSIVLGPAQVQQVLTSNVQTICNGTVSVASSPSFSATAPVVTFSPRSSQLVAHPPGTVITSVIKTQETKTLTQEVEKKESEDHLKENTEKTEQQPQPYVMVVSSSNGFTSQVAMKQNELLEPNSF
Outline: as §1

[6] = biological target: T5, EHF (Homo sapiens, UniProt Q9NZC4 1-300); conditions: protein: recombinant; tags: N-terminal GST; dsDNA, one strand shown
T5 sequence: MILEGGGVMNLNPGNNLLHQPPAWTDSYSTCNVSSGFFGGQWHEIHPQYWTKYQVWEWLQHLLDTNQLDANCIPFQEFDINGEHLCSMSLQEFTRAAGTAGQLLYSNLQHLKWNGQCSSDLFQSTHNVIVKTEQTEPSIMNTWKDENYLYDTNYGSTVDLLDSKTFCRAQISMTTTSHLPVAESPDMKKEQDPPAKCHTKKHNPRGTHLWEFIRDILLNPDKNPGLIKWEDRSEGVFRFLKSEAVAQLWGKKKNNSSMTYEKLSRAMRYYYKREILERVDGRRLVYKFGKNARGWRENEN
Outline: as §1

[7] = biological target: SPI1 (Homo sapiens, UniProt P17947 1-270); conditions: protein: recombinant; tags: N-terminal GST; dsDNA, one strand shown
Outline: as §1

[8] = biological target: SPIB (Homo sapiens, UniProt Q01892 1-262); conditions: protein: recombinant; tags: N-terminal GST; dsDNA, one strand shown
Sequence of SPIB (Q01892 whole entry): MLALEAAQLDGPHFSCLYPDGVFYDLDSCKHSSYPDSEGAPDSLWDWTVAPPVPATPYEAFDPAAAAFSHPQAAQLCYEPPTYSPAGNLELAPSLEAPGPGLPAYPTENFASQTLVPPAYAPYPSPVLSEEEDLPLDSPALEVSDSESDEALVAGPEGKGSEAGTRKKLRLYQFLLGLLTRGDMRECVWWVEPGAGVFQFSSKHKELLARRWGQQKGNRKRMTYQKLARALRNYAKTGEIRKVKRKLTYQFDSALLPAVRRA
Outline: as §1

[9] = biological target: T6, ELK3 (Homo sapiens, UniProt P41970 1-407); conditions: protein: recombinant; tags: N-terminal GST; dsDNA, one strand shown
T6 sequence: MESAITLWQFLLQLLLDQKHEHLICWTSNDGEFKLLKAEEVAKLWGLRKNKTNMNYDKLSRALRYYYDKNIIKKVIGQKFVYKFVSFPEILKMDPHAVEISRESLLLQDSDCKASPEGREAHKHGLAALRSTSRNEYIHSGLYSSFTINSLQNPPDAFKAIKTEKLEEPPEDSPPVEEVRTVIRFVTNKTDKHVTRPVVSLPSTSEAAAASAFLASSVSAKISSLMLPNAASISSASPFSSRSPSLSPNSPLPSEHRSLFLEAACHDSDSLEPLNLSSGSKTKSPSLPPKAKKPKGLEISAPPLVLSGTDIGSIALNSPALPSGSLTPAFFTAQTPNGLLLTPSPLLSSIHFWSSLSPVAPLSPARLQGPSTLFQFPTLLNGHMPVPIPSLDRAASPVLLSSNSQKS
Outline: as §1

[10] = biological target: T7, FEV (Homo sapiens, UniProt Q99581 1-238); conditions: protein: recombinant; tags: N-terminal GST; dsDNA, one strand shown
T7 sequence: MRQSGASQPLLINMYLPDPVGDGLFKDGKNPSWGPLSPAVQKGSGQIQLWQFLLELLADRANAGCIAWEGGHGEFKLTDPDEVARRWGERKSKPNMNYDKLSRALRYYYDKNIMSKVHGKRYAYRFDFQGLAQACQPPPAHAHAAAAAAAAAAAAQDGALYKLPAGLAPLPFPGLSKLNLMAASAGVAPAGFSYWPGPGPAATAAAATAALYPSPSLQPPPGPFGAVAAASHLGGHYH
Outline: as §1

[11] = biological target: ETV5 (Homo sapiens, UniProt P41161 1-510); conditions: protein: recombinant; tags: N-terminal GST; dsDNA, one strand shown
Sequence of ETV5 (P41161 whole entry): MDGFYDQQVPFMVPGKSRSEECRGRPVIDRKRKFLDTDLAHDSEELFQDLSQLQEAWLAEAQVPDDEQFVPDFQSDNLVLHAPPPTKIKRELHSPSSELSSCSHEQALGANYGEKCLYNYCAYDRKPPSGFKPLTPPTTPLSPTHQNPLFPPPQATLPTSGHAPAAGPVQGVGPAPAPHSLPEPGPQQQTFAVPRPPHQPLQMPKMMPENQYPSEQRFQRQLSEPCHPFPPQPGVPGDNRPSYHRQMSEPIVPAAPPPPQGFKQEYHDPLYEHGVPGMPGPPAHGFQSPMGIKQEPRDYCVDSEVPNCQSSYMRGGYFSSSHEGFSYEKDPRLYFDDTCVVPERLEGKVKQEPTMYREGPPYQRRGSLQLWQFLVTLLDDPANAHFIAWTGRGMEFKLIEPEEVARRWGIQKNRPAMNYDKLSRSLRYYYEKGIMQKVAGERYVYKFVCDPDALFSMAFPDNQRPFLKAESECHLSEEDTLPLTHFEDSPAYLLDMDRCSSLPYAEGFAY
Outline: as §1

[12] = biological target: HSF1 (Homo sapiens, UniProt Q00613 1-529); conditions: protein: recombinant; tags: N-terminal GST; chain copies: 3; dsDNA, one strand shown
Sequence of HSF1 (Q00613 whole entry): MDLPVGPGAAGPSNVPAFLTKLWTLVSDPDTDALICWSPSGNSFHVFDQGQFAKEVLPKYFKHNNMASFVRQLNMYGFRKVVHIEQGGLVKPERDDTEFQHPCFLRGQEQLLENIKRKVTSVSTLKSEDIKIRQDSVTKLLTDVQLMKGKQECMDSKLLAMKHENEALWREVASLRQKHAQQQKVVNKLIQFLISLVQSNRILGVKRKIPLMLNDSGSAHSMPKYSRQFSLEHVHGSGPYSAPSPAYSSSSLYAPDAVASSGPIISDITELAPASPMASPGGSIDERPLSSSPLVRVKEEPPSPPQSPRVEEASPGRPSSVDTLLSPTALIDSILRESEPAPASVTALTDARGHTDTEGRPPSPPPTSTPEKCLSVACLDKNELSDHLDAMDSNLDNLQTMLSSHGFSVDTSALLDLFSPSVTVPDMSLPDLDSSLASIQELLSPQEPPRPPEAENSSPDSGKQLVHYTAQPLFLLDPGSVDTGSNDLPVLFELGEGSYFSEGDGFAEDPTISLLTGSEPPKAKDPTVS
Outline: as §1

[13] = biological target: T8, SPIC (Homo sapiens, UniProt Q8N5J4 1-248); conditions: protein: recombinant; tags: N-terminal GST; dsDNA, one strand shown
T8 sequence: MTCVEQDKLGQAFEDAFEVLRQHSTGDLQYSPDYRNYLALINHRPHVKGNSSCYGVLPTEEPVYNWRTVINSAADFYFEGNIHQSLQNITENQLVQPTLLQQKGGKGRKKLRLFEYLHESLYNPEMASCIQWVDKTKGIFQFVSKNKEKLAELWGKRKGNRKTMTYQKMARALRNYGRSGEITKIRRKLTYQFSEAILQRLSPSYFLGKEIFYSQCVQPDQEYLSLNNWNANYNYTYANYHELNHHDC
Outline: as §1

[14] = biological target: ELF4 (Homo sapiens, UniProt Q99607 1-663); conditions: protein: recombinant; tags: N-terminal GST; dsDNA, one strand shown
Sequence of ELF4 (Q99607 whole entry): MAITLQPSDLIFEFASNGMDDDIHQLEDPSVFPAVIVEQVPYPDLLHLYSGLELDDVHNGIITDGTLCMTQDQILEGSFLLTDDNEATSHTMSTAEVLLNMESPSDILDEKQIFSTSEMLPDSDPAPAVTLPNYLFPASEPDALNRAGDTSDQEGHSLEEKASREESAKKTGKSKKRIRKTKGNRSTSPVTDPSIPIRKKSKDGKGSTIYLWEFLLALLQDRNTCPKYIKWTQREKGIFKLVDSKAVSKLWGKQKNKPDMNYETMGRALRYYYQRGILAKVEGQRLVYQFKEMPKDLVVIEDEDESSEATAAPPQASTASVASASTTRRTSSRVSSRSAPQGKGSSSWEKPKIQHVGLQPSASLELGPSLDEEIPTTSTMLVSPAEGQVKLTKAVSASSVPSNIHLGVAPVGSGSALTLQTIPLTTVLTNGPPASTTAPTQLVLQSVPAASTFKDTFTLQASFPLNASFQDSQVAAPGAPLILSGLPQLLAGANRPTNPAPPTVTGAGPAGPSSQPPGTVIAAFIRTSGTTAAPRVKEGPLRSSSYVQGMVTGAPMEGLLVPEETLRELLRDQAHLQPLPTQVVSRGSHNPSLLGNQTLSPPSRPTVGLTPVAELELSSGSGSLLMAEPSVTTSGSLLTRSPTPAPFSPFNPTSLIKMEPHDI
Outline: as §1

[15] = biological target: T9, ELK4 (Homo sapiens, UniProt P28324-2 1-405); conditions: protein: recombinant; tags: N-terminal GST; dsDNA, one strand shown
T9 sequence: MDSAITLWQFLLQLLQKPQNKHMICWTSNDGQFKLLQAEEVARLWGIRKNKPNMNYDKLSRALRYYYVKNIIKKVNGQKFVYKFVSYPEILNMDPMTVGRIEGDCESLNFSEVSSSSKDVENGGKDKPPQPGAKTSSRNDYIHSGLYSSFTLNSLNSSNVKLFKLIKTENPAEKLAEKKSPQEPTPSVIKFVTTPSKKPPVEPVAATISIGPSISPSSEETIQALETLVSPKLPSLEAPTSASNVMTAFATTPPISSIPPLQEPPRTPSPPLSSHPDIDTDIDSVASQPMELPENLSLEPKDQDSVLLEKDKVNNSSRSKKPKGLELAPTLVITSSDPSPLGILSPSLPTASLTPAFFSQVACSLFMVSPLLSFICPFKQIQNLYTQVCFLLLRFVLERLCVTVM
Outline: as §1

[16] = biological target: T10, ETV2 (Homo sapiens, UniProt O00321 1-342); conditions: protein: recombinant; tags: N-terminal GST; dsDNA, one strand shown
T10 sequence: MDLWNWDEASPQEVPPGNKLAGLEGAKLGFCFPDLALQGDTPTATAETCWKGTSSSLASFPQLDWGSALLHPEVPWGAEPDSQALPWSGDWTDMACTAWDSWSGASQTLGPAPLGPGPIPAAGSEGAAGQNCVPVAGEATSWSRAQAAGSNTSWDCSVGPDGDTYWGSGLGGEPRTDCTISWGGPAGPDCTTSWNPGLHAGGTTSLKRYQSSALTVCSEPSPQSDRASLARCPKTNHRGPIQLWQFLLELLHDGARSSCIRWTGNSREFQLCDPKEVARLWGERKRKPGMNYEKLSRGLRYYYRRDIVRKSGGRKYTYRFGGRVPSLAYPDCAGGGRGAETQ
Outline: as §1

[17] = biological target: T11, ELF3 (Homo sapiens, UniProt P78545 1-371); conditions: protein: recombinant; tags: N-terminal GST; dsDNA, one strand shown
T11 sequence: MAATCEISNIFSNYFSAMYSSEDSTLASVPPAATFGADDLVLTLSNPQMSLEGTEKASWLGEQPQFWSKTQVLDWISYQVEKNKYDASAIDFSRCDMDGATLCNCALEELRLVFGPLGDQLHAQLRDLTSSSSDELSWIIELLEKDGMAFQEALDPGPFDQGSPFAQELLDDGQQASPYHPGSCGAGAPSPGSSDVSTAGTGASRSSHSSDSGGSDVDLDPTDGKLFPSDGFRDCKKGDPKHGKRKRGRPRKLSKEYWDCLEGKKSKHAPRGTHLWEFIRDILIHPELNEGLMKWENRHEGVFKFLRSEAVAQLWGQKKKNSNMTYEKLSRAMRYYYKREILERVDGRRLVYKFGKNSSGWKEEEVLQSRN
Outline: as §1

[18] = biological target: CRX (Homo sapiens, UniProt O43186 1-299); conditions: protein: recombinant; tags: N-terminal GST; dsDNA, one strand shown
Sequence of CRX (O43186 whole entry): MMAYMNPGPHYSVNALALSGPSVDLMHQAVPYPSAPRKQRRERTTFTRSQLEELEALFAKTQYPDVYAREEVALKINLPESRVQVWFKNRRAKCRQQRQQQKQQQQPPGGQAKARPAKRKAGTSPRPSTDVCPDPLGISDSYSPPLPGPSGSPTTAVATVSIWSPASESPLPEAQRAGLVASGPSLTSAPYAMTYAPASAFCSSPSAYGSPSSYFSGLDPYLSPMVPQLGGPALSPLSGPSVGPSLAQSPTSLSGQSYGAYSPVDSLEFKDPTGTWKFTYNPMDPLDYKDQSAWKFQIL
Outline: as §1

[19] = biological target: ETV1 (Homo sapiens, UniProt P50549 1-477); conditions: protein: recombinant; tags: N-terminal GST; dsDNA, one strand shown
Sequence of ETV1 (P50549 whole entry): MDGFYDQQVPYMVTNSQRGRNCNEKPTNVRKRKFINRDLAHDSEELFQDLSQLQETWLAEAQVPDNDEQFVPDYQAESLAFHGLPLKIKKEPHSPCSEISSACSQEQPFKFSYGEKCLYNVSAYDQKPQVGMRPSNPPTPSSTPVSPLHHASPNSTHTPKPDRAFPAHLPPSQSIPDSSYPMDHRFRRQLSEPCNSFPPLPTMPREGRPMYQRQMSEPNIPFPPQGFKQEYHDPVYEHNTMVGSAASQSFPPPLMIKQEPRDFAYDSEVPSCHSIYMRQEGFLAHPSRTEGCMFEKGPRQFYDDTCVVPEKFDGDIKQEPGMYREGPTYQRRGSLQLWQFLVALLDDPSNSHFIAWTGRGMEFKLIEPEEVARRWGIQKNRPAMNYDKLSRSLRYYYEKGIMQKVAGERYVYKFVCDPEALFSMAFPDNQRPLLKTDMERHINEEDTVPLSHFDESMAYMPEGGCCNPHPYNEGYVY
Outline: as §1

Sequence: ATCTGG
- binding signal [1]: 1.19 fold enrichment (6-mer frequency, TF over GST control)
- binding signal [2]: 1.01 fold enrichment (6-mer frequency, TF over GST control)
- binding signal [3]: 1.17 fold enrichment (6-mer frequency, TF over GST control)
- binding signal [4]: 1.14 fold enrichment (6-mer frequency, TF over GST control)
- binding signal [5]: 1.18 fold enrichment (6-mer frequency, TF over GST control)
- binding signal [6]: 1.12 fold enrichment (6-mer frequency, TF over GST control)
- binding signal [7]: 1.12 fold enrichment (6-mer frequency, TF over GST control)
- binding signal [8]: 1.14 fold enrichment (6-mer frequency, TF over GST control)
- binding signal [9]: 1.09 fold enrichment (6-mer frequency, TF over GST control)
- binding signal [10]: 1.23 fold enrichment (6-mer frequency, TF over GST control)
- binding signal [11]: 1.11 fold enrichment (6-mer frequency, TF over GST control)
- binding signal [12]: 2.08 fold enrichment (6-mer frequency, TF over GST control)
- binding signal [13]: 1.1 fold enrichment (6-mer frequency, TF over GST control)
- binding signal [14]: 1.22 fold enrichment (6-mer frequency, TF over GST control)
- binding signal [15]: 1.31 fold enrichment (6-mer frequency, TF over GST control)
- binding signal [16]: 1.23 fold enrichment (6-mer frequency, TF over GST control)
- binding signal [17]: 1.23 fold enrichment (6-mer frequency, TF over GST control)
- binding signal [18]: 1.65 fold enrichment (6-mer frequency, TF over GST control)
- binding signal [19]: 1.24 fold enrichment (6-mer frequency, TF over GST control)
